Among the data in PubChem BioAssay (NCI) are growth inhibition values, retold here.

The nature of assay [1]: NCI Yeast Anticancer Drug Screen. Data for the rad50 strain (AID 155).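 Note: 0% = growth of vehicle-only cultures of the same strain.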 To be noted: S. cerevisiae rad50 strain growth inhibition, stronger effect = higher value. The gist of the method: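 Readout: growth inhibition relative to vehicle-treated cultures. Compound exposure was carried out in a genetically defined yeast strain deficient in DNA damage repair.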
Assay [2] can be described thus: NCI Yeast Anticancer Drug Screen. Data for the mec2-1 strain (AID 157). The conditions noted are these: S. cerevisiae mec2-1 strain, stronger effect = higher value. The gist of the method: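 Mutant yeast (mec2-1) grown with compound; growth inhibition relative to vehicle control reported.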
A short description of assay [3]: NCI Yeast Anticancer Drug Screen. Data for the sgs1 mgt1 strain (AID 161).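 Note: 0% = growth of cultures given vehicle only.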 The conditions noted are these: S. cerevisiae sgs1 mgt1 strain, stronger effect = higher value. The gist of the method: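 Compounds are added to genetically altered yeast, and growth is compared with cultures given vehicle alone to give percent inhibition.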
Assay [4] can be described thus: NCI Yeast Anticancer Drug Screen. Data for the cln2 rad14 strain (AID 165).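 Note: 0% = growth equal to vehicle treated cultures.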 The conditions noted are these: S. cerevisiae cln2 rad14 strain, stronger effect = higher value. In short, it runs like this: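 Readout is yeast growth inhibition versus vehicle-treated controls, using a strain with cln2 and rad14 alterations exposed to compound.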
Assay [5] is described as follows: NCI Yeast Anticancer Drug Screen. Data for the bub3 strain (AID 167). To be noted: S. cerevisiae bub3 mutant strain, stronger effect = higher value. In short, it runs like this: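 Readout: yeast growth inhibition, expressed relative to vehicle-only wells. The test organism is a mutant strain from a panel with lesions in DNA repair or checkpoint genes.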
Assay [6] can be described thus: NCI Yeast Anticancer Drug Screen. Data for the mlh1 rad18 strain (AID 175). To be noted: S. cerevisiae mlh1 rad18 strain growth inhibition, stronger effect = higher value. In short, it runs like this:
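Genetically defined yeast (DNA repair-deficient) exposed to compounds; growth inhibition determined relative to vehicle.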

Setting [7] is: at 5.0 µM (retest, dose inferred, filed as 0.5).
Setting [8] is: at 50.0 µM (retest, dose inferred, filed as 5.0).

About 79,000 compounds went through this panel and 15% of them were active in at least one assay; those are over-represented in the sample as a whole. Values without a mark were called inactive. Active and inactive are the calls of the source. Cut-off read from the data, not from the text of the source: active = growth inhibition above about 70%; inactive = the rest.

`CN(C)c1ccc(C2C=C(c3ccccc3)Oc3ccccc32)cc1` (stereo not given): the growth inhibition in assay [1] (setting [7]) is 97% (active); in assay [1] (setting [8]), 96% (active); in assay [1] (at 50.0 µM), 96.7% (active); in assay [2] (setting [7]), 94% (active); in assay [2] (setting [8]), 96% (active); in assay [2] (at 50.0 µM), 97% (active). For the same compound, the growth inhibition is 97% (active) in assay [3] (setting [7]); 97% (active) in assay [3] (setting [8]); 96.9% (active) in assay [3] (at 50.0 µM); 92% (active) in assay [4] (setting [7]); 94% (active) in assay [4] (setting [8]); 95.8% (active) in assay [4] (at 50.0 µM). Also, the growth inhibition in assay [5] (setting [7]) was 93% (active); in assay [5] (setting [8]), 97% (active); in assay [5] (at 50.0 µM), 95.8% (active); in assay [6] (setting [7]), 95% (active); in assay [6] (setting [8]), 96% (active); in assay [6] (at 50.0 µM) it was 96.8% (active).
Regarding `CN(C)c1nc(N(C)C)oc(=[N+](C)C)n1`, the growth inhibition is -2% in assay [1] (setting [7]); -13% in assay [1] (setting [8]); 9.7% in assay [1] (at 50.0 µM); 3% in assay [2] (setting [7]); -8% in assay [2] (setting [8]); 9.35% in assay [2] (at 50.0 µM). The growth inhibition in assay [3] (setting [7]) is 0%; in assay [3] (setting [8]), -9%; in assay [3] (at 50.0 µM), 7.8%; in assay [4] (setting [7]) it was 3%; in assay [4] (setting [8]) it was 1%; in assay [4] (at 50.0 µM), 57.3%. Moreover, the growth inhibition in assay [5] (setting [7]) is 3%; in assay [5] (setting [8]), 15%; in assay [5] (at 50.0 µM), -7.45%; in assay [6] (setting [7]), 1%; in assay [6] (setting [8]), -13%; in assay [6] (at 50.0 µM), 30.4%.
For `CCCCOc1c(OCCCC)c(=O)c1=O`, the growth inhibition in assay [1] (setting [7]) was 78% (active); in assay [1] (setting [8]), 54%; in assay [1] (at 50.0 µM) it was -13.6%; in assay [2] (setting [7]) it was 88% (active); in assay [2] (setting [8]) it was 79% (active); in assay [2] (at 50.0 µM), -48.5%. The growth inhibition in assay [3] (setting [7]) is 14%; in assay [3] (setting [8]), 19%; in assay [3] (at 50.0 µM), -31.6%; in assay [4] (setting [7]), 37%; in assay [4] (setting [8]) it was 48%; in assay [4] (at 50.0 µM), 16.4%. Moreover, the growth inhibition in assay [5] (setting [7]) is 54%; in assay [5] (setting [8]), 54%; in assay [5] (at 50.0 µM), -26.6%; in assay [6] (setting [7]) it was 78% (active); in assay [6] (setting [8]) it was 55%; in assay [6] (at 50.0 µM) it was 40.5%.
Turning to `O=C1C=CC(=O)N1C1c2ccccc2-c2ccccc21`, the growth inhibition was 99% (active) in assay [1] (setting [7]); 99% (active) in assay [1] (setting [8]); 99.5% (active) in assay [1] (at 50.0 µM); 100% (active) in assay [2] (setting [7]); 100% (active) in assay [2] (setting [8]); 99.1% (active) in assay [2] (at 50.0 µM). Moreover, the growth inhibition in assay [3] (setting [7]) was 99% (active); in assay [3] (setting [8]) it was 100% (active); in assay [3] (at 50.0 µM), 99.5% (active); in assay [4] (setting [7]), 77% (active); in assay [4] (setting [8]) it was 99% (active); in assay [4] (at 50.0 µM), 98% (active). For the same compound, the growth inhibition was 100% (active) in assay [5] (setting [7]); 100% (active) in assay [5] (setting [8]); 99.5% (active) in assay [5] (at 50.0 µM); 99% (active) in assay [6] (setting [7]); 99% (active) in assay [6] (setting [8]); 97.1% (active) in assay [6] (at 50.0 µM).
On to `N=C(N)c1ccc(Nc2ccc(-c3cc4ccc(C(=N)N)cc4[nH]3)cc2)cc1`, for which the growth inhibition in assay [1] (setting [7]) was 99% (active); in assay [1] (setting [8]) it was 98% (active); in assay [1] (at 50.0 µM), 98.5% (active); in assay [2] (setting [7]), 99% (active); in assay [2] (setting [8]) it was 99% (active); in assay [2] (at 50.0 µM) it was 98.8% (active). Also, the growth inhibition was 99% (active) in assay [3] (setting [7]); 99% (active) in assay [3] (setting [8]); 98.8% (active) in assay [3] (at 50.0 µM); 99% (active) in assay [4] (setting [7]); 98% (active) in assay [4] (setting [8]); 98.3% (active) in assay [4] (at 50.0 µM). In addition, the growth inhibition is 99% (active) in assay [5] (setting [7]); 98% (active) in assay [5] (setting [8]); 99% (active) in assay [5] (at 50.0 µM); 99% (active) in assay [6] (setting [7]); 98% (active) in assay [6] (setting [8]); 98.5% (active) in assay [6] (at 50.0 µM).
Take `CC(C)C(NC(=O)/C=C\c1ccccc1)C(=O)O` (stereo not given): the growth inhibition in assay [1] (setting [7]) was -2%; in assay [1] (setting [8]) it was 1%; in assay [1] (at 50.0 µM), 88.4% (active); in assay [2] (setting [7]), 1%; in assay [2] (setting [8]) it was -6%; in assay [2] (at 50.0 µM), 94.2% (active). The growth inhibition was -5% in assay [3] (setting [7]); -7% in assay [3] (setting [8]); 93.5% (active) in assay [3] (at 50.0 µM); 7% in assay [4] (setting [7]); -6% in assay [4] (setting [8]); 95.3% (active) in assay [4] (at 50.0 µM). For the same compound, the growth inhibition is -3% in assay [5] (setting [7]); -1% in assay [5] (setting [8]); 71.7% (active) in assay [5] (at 50.0 µM); -2% in assay [6] (setting [7]); 4% in assay [6] (setting [8]); 95.2% (active) in assay [6] (at 50.0 µM).
In the case of `COC(=O)C12Oc3ccc(-c4ccc5c(c4O)C(O)=C4C(=O)CC(C)C(O)C4(C(=O)OC)O5)c(O)c3C(O)=C1C(=O)CC(C)C2O` (stereo not given), the growth inhibition in assay [1] (setting [7]) is 57%; in assay [1] (setting [8]), 97% (active); in assay [1] (at 50.0 µM), 90.5% (active); in assay [2] (setting [7]), 61%; in assay [2] (setting [8]), 96% (active); in assay [2] (at 50.0 µM), 88.3% (active). Besides, the growth inhibition in assay [3] (setting [7]) was 37%; in assay [3] (setting [8]), 98% (active); in assay [3] (at 50.0 µM), 82.5% (active); in assay [4] (setting [7]) it was 6%; in assay [4] (setting [8]), 96% (active); in assay [4] (at 50.0 µM), 91.2% (active). The growth inhibition in assay [5] (setting [7]) was 53%; in assay [5] (setting [8]) it was 97% (active); in assay [5] (at 50.0 µM) it was 94.1% (active); in assay [6] (setting [7]) it was 57%; in assay [6] (setting [8]), 97% (active); in assay [6] (at 50.0 µM), 80.8% (active).
Consider `COc1ccc(/C=c2\sc3nnc(CCC(=O)Nc4cccc(C(F)(F)F)c4)n3c2=O)cc1`, for which the growth inhibition in assay [1] (setting [7]) is -2%; in assay [1] (setting [8]), 28%; in assay [1] (at 50.0 µM), 29.9%; in assay [2] (setting [7]) it was 0%; in assay [2] (setting [8]), 43%; in assay [2] (at 50.0 µM) it was 53.4%. Moreover, the growth inhibition in assay [3] (setting [7]) was -2%; in assay [3] (setting [8]), 51%; in assay [3] (at 50.0 µM) it was 44.9%; in assay [4] (setting [7]) it was 1%; in assay [4] (setting [8]), 21%; in assay [4] (at 50.0 µM), 22.1%. Also, the growth inhibition in assay [5] (setting [7]) was 0%; in assay [5] (setting [8]), 38%; in assay [5] (at 50.0 µM), 29.6%; in assay [6] (setting [7]) it was -3%; in assay [6] (setting [8]), 47%; in assay [6] (at 50.0 µM), 76.8% (active).
`Clc1ccc2c(NCCCCCCNc3ccnc4cc(Cl)ccc34)ccnc2c1`: the growth inhibition in assay [1] (setting [7]) is 2%; in assay [1] (setting [8]), 90% (active); in assay [1] (at 50.0 µM), 65.9%; in assay [2] (setting [7]) it was -3%; in assay [2] (setting [8]) it was 98% (active); in assay [2] (at 50.0 µM) it was 92.4% (active). Moreover, the growth inhibition was -10% in assay [3] (setting [7]); 95% (active) in assay [3] (setting [8]); 87.5% (active) in assay [3] (at 50.0 µM); -2% in assay [4] (setting [7]); 75% (active) in assay [4] (setting [8]); 72.4% (active) in assay [4] (at 50.0 µM). Moreover, the growth inhibition is -11% in assay [5] (setting [7]); 92% (active) in assay [5] (setting [8]); 81.1% (active) in assay [5] (at 50.0 µM); 12% in assay [6] (setting [7]); 97% (active) in assay [6] (setting [8]); 95.8% (active) in assay [6] (at 50.0 µM).
`CC(=O)c1cc(-c2ccc(C)cc2)nc2c(C)cc(C)cc12`: the growth inhibition in assay [1] (setting [7]) was 5%; in assay [1] (setting [8]) it was 15%; in assay [1] (at 50.0 µM), 32.9%; in assay [2] (setting [7]), 5%; in assay [2] (setting [8]), 33%; in assay [2] (at 50.0 µM), 60.5%. Moreover, the growth inhibition in assay [3] (setting [7]) is 6%; in assay [3] (setting [8]), 32%; in assay [3] (at 50.0 µM), -9.2%; in assay [4] (setting [7]), 1%; in assay [4] (setting [8]), 41%; in assay [4] (at 50.0 µM) it was 76.8% (active). For the same compound, the growth inhibition in assay [5] (setting [7]) is 10%; in assay [5] (setting [8]), 40%; in assay [5] (at 50.0 µM), 95.2% (active); in assay [6] (setting [7]), 27%; in assay [6] (setting [8]) it was 41%; in assay [6] (at 50.0 µM), 94.2% (active).
